HCV inhibitor = HCV inhibition; Potency, µM (highest dose often 41.8 µM), most hits filed as inhibitors; Huh7.5.1 HCVcc-Cre infection, luciferase reporter, 44 h; 3.4% of 340,000 active
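Luciferase read-out (15 sec integration) after a 15 min room-temperature substrate step quantifies HCVcc-Cre infection. Cells, 1,000 per well, had compound added 4 h post-plating, then virus at ~0.5 moi, and were cultured 44 h.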
Pf growth 48h = P. falciparum growth inhibition at 48 hours (one generation). AID 504832. 5.9% of 310,000 active. Potency, µM (highest dose often 28.7 µM), hits mostly inhibitors. P. falciparum luciferase growth in erythrocytes, 48 h
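Firefly luciferase activity from engineered P. falciparum reports growth; inhibitors lower the luminescent signal. Cultures contained 2% hematocrit erythrocytes at 0.1% final parasitemia.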
Pf growth 96h = P. falciparum growth inhibition at 96 hours | P. falciparum luciferase reporter growth, 96 h | 6.9% of 320,000 active | Potency, µM (series often up to 28.7 µM), actives largely listed as inhibitors
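Erythrocytes infected with luciferase-expressing P. falciparum were dispensed at 2% hematocrit and 0.05% parasitemia (final), then incubated with compounds 96 hours at 37 C in 5% CO2. Luminescence after detection reagent addition reported growth.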
AmpC no deterg = blocks E. coli AmpC beta-lactamase in detergent-free assay; P00811; AmpC nitrocefin hydrolysis, absorbance 480 nm, 0.0001% Triton; Potency, µM (series often up to 57.1 µM), hits mostly inhibitors; 0.52% of 330,000 active; note: nearly all actives have a fitted effect of over 20% in size
Target sequence (P00811 whole entry, looked up): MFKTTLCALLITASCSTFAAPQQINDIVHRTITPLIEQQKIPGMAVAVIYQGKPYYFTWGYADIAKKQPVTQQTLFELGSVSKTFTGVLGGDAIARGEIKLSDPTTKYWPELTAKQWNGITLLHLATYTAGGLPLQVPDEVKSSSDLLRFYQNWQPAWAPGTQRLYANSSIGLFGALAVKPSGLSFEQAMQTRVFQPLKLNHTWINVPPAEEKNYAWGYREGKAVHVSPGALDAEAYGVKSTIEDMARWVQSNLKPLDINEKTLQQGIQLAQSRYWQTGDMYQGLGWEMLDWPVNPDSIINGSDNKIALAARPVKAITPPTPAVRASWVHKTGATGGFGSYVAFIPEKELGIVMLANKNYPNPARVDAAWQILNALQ
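20 mM phosphate pH 7.0 + 0.01% (detergent screen) or 0.0001% Triton X-100; 5.3 nM AmpC reagent; cpd preinc 15 min RT; nitrocefin (800 uM stock) to start; A480 q20 s × 4 min; Activity was normalised to no-enzyme and no-compound control wells.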
AMA1 RON2 block = AMA1-RON2 (P. falciparum) interaction inhibition; Potency, µM (series often up to 58.2 µM), usual class: inhibitors; AID 720542; AlphaScreen AMA1-biotinylated RON2 peptide binding; 0.2% of 360,000 active; note: nearly all actives have a fitted effect of over 45% in size
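AMA1 (3D7) with his tag at 25 nM final met compounds first, then biotinylated RON2 peptide at 25 nM; detection used donor plus acceptor beads, 10 µg/mL apiece, read by AlphaScreen after 30 min at room temperature.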
AmpC inh detg = AmpC beta-lactamase inhibition with detergent present; Potency, µM (titrated, usually from 114 µM), usual class: inhibitors; 0.041% of 370,000 active; AmpC hydrolysis of nitrocefin, absorbance 480 nm, 0.01% Triton; note: nearly all actives have a fitted effect of over 25% in size
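20 mM phosphate pH 7.0 + 0.01% (detergent screen) or 0.0001% Triton X-100; 5.3 nM AmpC reagent; cpd preinc 15 min RT; nitrocefin (800 uM stock) to start; A480 q20 s × 4 min; Activity was normalised to no-enzyme and no-compound control wells.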
Numbers stand for hits; i = inactive; ? = inconclusive; nt = not tested or not shown; [ ] = dose if it differs, or a comment. This is a sample that favours compounds with a hit; in the whole collection about 11% have one here. Calls come from the whole dose curve; as a rule, active = well fitted curve in the direction sought with a large enough effect; inconclusive = small, poorly fitted or top-dose-only effect, or another doubt; inactive = no such curve, though single readings can be large; an effect the other way counts as inactive or inconclusive.

SMILES	HCV inhibitor	Pf growth 48h	Pf growth 96h	AmpC no deterg	AMA1 RON2 block	AmpC inh detg
CCc1cccc(CC)c1NC(=O)COC(=O)CC1c2ccccc2CCN1S(=O)(=O)c1ccccc1 (centres undefined)	7.1µM	i	?	i	i	i
Cc1ccc2[nH]c3c(=O)n(CC(=O)Nc4ccc(Br)cc4C)ncc3c2c1	nt	nt	nt	nt	nt	i
CC(C)C[C@@H](COc1ccccc1)N1CCN(CCc2ccccc2)CCC1=O	i	i	?	i	?	i
Oc1ccc(C2=NN(c3ccccc3)C(c3ccc(F)cc3)C2)cc1 (centres undefined)	10µM	9.28µM	?	i	i	i
COc1ccc(CCNC(=O)CN(c2ccccc2)S(=O)(=O)N(C)C)cc1	nt	nt	nt	nt	nt	i
CCCN(CCC)C1=CC(=[N+]2CCCC2)CC(C)(C)C1	?	1.5µM	0.33µM	i	i	i
CCC(C(=O)Nc1nnc(-c2ccco2)s1)c1ccccc1 (centres undefined)	i	i	12µM	i	i	?
CCOC(=O)c1c(C)n(C)c2ccc(OCC(O)CNCCc3ccccc3)cc12 (centres undefined)	13µM	?	4.7µM	i	i	i
C/C(=N\NC(=O)c1cccc(S(=O)(=O)N2CCOCC2)c1)c1ccc(O)cc1	?	i	0.586µM	i	i	i
Cc1nn(C(C)C(=O)NC2CC2)c(=O)c2nn(-c3ccccc3)c(C)c12 (centres undefined)	i	i	?	i	i	i
Cc1cc(NC(=O)CN2CCN(S(=O)(=O)c3ccc(Cl)cc3)CC2)no1	i	i	nt	i	i	i
CCOC(=O)CN(C(=O)CSc1nnc2c(n1)[nH]c1ccccc12)c1ccccc1	?	7.4µM	?	i	i	i
CCn1c2ccccc2c2cc(NC(=O)c3cc(C)on3)ccc21	14µM	?	?	i	?	i
Cc1cc(C)c(/C=C/c2onc(C)c2S(=O)(=O)N2CCC(C(=O)N3CCN(c4ccc(Cl)cc4)CC3)CC2)c(C)c1	nt	nt	nt	nt	nt	i
Cc1ccc(N(CC(=O)Nc2ccc(F)cc2F)S(=O)(=O)c2cccs2)cc1	nt	nt	nt	nt	nt	i
COC(=O)c1ccc(NC(=O)CCc2c(C)nn(-c3ccc(N4CCOCC4)nn3)c2C)cc1	nt	nt	nt	nt	nt	i
CC(NCc1ccc(-c2ccccc2)cc1)C(O)c1ccccc1 (centres undefined)	?	2.9µM	2.3µM	i	i[11.6 µM]	i
Cc1ccc(NC(=O)CN2C(=O)CCc3cc(S(=O)(=O)N4CCOCC4)ccc32)c(C)c1	nt	nt	nt	nt	nt	i
O=C(Cn1cnc2ccccc21)Nc1cc(C(F)(F)F)ccc1N1CCOCC1	i	4.65µM	4.15µM	i	i	i
CCOc1ccc(S(=O)(=O)Nc2nc3ccccc3nc2N2CCN(C)CC2)cc1	i	i	3.7µM	i	i	i
O=C(Cc1cccs1)NC1CC(=O)N(c2cccc(F)c2)C1 (centres undefined)	nt	nt	nt	nt	nt	i
COCCCN(Cc1ccco1)C(=O)c1cc2c(s1)-c1ccccc1OC2	nt	nt	nt	nt	nt	i
CCOC(=O)c1c(C)n(Cc2ccccc2)c2ccc(OCC(O)CN3C(=O)CNC3=O)cc12 (centres undefined)	8.9µM	?	nt	i	i	i
Cc1nn(Cc2ccccc2)c(N)c1C#N	i	i	12µM	i	i	i
Cc1ccc(S(=O)(=O)c2cc3c(=O)n4cccc(C)c4nc3n(C3CCCCC3)c2=N)cc1	i	i	i	i	i	i
SMILES	HCV inhibitor	Pf growth 48h	Pf growth 96h	AmpC no deterg	AMA1 RON2 block	AmpC inh detg
COCCNC(=O)CN1C(=O)CCn2nc(-c3cn(C)c4ccccc34)cc21	nt	nt	nt	nt	nt	i
COc1cc(C(c2c(C(=O)O)[nH]c3ccccc23)c2c(C(=O)O)[nH]c3ccccc23)ccc1OCc1ccccc1	i	i	13.1µM	i	i	i
COc1ccccc1CNC(=O)COCc1cc(-c2ccc3c(c2)OCO3)on1	nt	nt	nt	nt	nt	i
COc1ccccc1OCC(=O)Nc1nnc(-c2ccco2)s1	i	i	i	i	i	i
CCN(CC)c1ccc(NC(=O)c2cc(CN3CCCC3)on2)c(C)c1	nt	nt	nt	nt	nt	i
COC(=O)CCN(c1ccccc1)C(CNS(=O)(=O)c1ccccc1)c1ccccc1 (centres undefined)	nt	nt	nt	nt	nt	i
CCC(C)(C)NS(=O)(=O)c1cc(-c2cc(C)no2)ccc1C	nt	nt	nt	nt	nt	i
COc1ccc(OCc2nc(C#N)c(NCc3ccccc3Cl)o2)cc1	nt	nt	nt	nt	nt	i
CN1CCN(c2nc3c(c(=O)[nH]c(=O)n3C)n2CCSc2nnnn2-c2ccccc2)CC1	i	i	i	i	i	i
CCCN1CCC(=O)N([C@H](COc2ccccc2)CC(C)C)CC1	i	i	i	i	i	i
Cc1ccccc1NC(=O)CSc1n[nH]c(-c2ccccn2)n1	?	?	i	i	8.91µM	i
O=C(O)CC1c2ccccc2CCN1S(=O)(=O)c1ccccc1 (centres undefined)	i	nt	nt	nt	i	nt
COC(=O)C1=C(C)N(Cc2ccccc2)C(=O)/C1=C\c1ccco1	i	i	i	i	i	i
CCC(C(=O)Nc1ccccc1Cl)n1nc(C)c2c(C)n(-c3ccccc3)nc2c1=O (centres undefined)	?	?	i	i	i	i
CC(C)(C)C(=O)/C(=C\c1ccc([N+](=O)[O-])cc1)n1cncn1	3.16µM	11.7µM	?	i	nt	i
Cc1nn(Cc2ccccc2)c(N)c1-c1ccccc1	i	i	i	i	i	i
COc1ccc2sc(-c3ccc(SC)cc3)c(C#CCO)c2c1	2.82µM	nt	nt	i	i	nt
Cc1ccc(CNC(=O)CN(C)S(=O)(=O)c2ccc3c(c2)n(C)c(=O)c(=O)n3C)cc1	i	i	?	i	i	i
O=C(CC(c1cccs1)N1Cc2ccccc2C1=O)Nc1ccc(F)cc1 (centres undefined)	nt	nt	nt	nt	nt	i
C=CCc1cccc(CNc2nc3ccccc3n2CC)c1O	?	15µM	nt	i	i	i
O=C(Nc1nonc1-c1ccc(Cl)cc1)c1ccccc1F	nt	nt	nt	nt	nt	i
c1ccc(OCCn2cnc3ccccc32)cc1	?	i	i	i	i	i
COc1ccccc1CNS(=O)(=O)c1ccc2c(c1)NC(=O)CC(=O)N2	nt	nt	nt	nt	nt	i
O=C(NCc1ccccc1)C1CCC(CNc2c(N3CCCCC3)c(=O)c2=O)CC1 (centres undefined)	i[8.37 µM]	i	12µM	i	i	?
CC1(C)C(O)=C(c2nc3ccccc3[nH]2)C(=N)N1c1ccccc1	?	?	8.3µM	i	i	i

Bioassay records (PubChem)
